GRK2 aptamer HTS – inhibitors of human GRK2 displacing RNA aptamer | P25098 | bead flow cytometry, FAM-aptamer displacement from GRK2 | inhibition of aptamer binding, % at 10 µM | 330,000 compounds, 0.59% hits;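 active = inhibition of aptamer binding above 40%, roughly 3 SD of noise, on plates passing a quality check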;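 note: median bead fluorescence of bound FAM aptamer so fluorescent compounds give negative values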
Beta2AR agonist – agonists of human beta-2 adrenergic receptor inducing internalization; Am2.2-beta2AR cells, FAP receptor internalization, flow cytometry; 340,000 compounds, 0.43% hits; response, % (concentration not given with the values);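 active = response above a set limit, near 3 SD of response in nonfluorescent compounds, cut at about 42% in these data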
PP1 counter – blocks human PP1-alpha phosphatase, a PP5 counter-screen. 320,000 compounds, 0.9% hits. P62136. inhibition, % at 6.7 µM. AID 2235. purified PP1alpha, OMFP fluorescence;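 active = inhibition above the mean inhibition of all tested compounds plus 3 SD, computed separately for each screening campaign, cut at about 15% in these data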
Granule exo inh – lytic granule exocytosis inhibition | 360,000 compounds, 0.66% hits | inhibition, % at 10 µM | TALL-104 LAMP-1 surface exposure, flow cytometry; cells stimulated with thapsigargin and PMA | AID 651702;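 active = inhibition above about 55%, limit read from the data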
NadD inh – blocks S. aureus nicotinate mononucleotide adenylyltransferase. 360,000 compounds, 0.78% hits. purified NadD enzyme, colorimetric absorbance read-out. inhibition, % at 20 µM; in the data active = inhibition above about 26%
PP1 confirm – human PP1 phosphatase inhibition, confirmation; shares compounds with PP1 counter; purified PP1alpha, OMFP substrate fluorescence; inhibition, % at 6.7 µM; 1,900 compounds, 52% hits; AID 2358;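 active = mean PP1 inhibition above a set limit taken from the earlier primary screen, cut at about 15% in these data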
PP5 inh counter – PP5 phosphatase inhibition, counter-screen for PP1 inhibitors. shares compounds with PP1 counter. purified PP5c, OMFP fluorescence. inhibition, % at 6.7 µM. 1,900 compounds, 4% hits. AID 2360;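 active = mean PP5 inhibition over triplicate wells above about 9.5% taken from the earlier PP1 screen, limit read from the data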
Target sequence (P53041 whole entry, looked up): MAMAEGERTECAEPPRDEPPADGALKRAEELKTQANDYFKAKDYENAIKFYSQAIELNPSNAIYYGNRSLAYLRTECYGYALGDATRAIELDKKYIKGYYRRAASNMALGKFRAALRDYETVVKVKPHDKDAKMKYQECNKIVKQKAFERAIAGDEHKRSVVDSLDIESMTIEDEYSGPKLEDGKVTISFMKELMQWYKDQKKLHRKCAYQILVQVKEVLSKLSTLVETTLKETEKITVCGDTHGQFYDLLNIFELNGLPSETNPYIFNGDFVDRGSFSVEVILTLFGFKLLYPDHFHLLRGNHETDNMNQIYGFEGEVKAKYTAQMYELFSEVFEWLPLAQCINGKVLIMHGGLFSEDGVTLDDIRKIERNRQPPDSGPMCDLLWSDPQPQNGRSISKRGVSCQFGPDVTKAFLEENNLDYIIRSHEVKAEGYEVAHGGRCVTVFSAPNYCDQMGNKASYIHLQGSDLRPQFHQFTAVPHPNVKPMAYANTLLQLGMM
The depositor's hits bear a star; nt = no result shown; ! = not confirmed by another sample. Hits are enriched below; roughly 2.9% of the tested compounds scored in any of these assays.

SMILES	GRK2 aptamer HTS	Beta2AR agonist	PP1 counter	Granule exo inh	NadD inh	PP1 confirm	PP5 inh counter
O=C(CNS(=O)(=O)c1ccc(Br)cc1Cl)OCC(=O)c1ccc[nH]1	0	-3	35*	4	8	1	-5
CCc1ccccc1N(CC(=O)NCc1ccco1)C(=O)CCC(=O)Nc1ccccn1	0	-9	-3	0	-1	nt	nt
CC(=O)C1=C(O)C(=O)N(CCc2c[nH]c3ccccc23)C1c1ccc(C)cc1 (configuration not stated)	0	0	26*	-1	16	23*	-4
Cc1cc(C)c(S(=O)(=O)/N=C2/C=C(Sc3ncn[nH]3)C(=O)c3ccccc32)cc1C	6	49*	0	98*	90*	nt	nt
CCOc1ccc(-n2c(SCC(=O)N3CCc4ccccc43)nnc2-c2c[nH]c3ccccc23)cc1	0	-4	6	-2	8	nt	nt
COc1ccc2c(Cl)c(C(=O)N/N=C/c3ccncc3)sc2c1	0	1	40*	-7	15	48*	-5
CC(C)OC(=O)CC(=O)c1sc2nc3c(cc2c1N)CN(C)CC3	0	nt	23*	nt	nt	7	20*
O=C(CN1C(=O)C(=O)N(C2CCCC2)C1=O)Nc1ccc([N+](=O)[O-])cc1	nt	1	nt	-2	-3	nt	nt
CC1Nc2ncnc(N3CCc4ccccc4C3)c2N(Cc2ccc(Br)cc2)C1=O (configuration not stated)	nt	0	23*	8	45*!	19*	0
CC1(C)CC(=O)C(=Cc2cn(CCC#N)nc2-c2ccc(F)cc2)C(=O)C1	2	16	0	28	8	nt	nt
CN(C)S(=O)(=O)c1ccc(C(=O)NCC(C)(C)CN=C2NS(=O)(=O)c3ccccc32)cc1	2	1	0	12	-5	nt	nt
Cc1c(C(=O)OCC(=O)NCc2ccco2)cccc1[N+](=O)[O-]	0	-3	4	-1	0	nt	nt
COc1cc(/C=C/C=C2/CC/C(=C/C=C/c3ccc(O)c(OC)c3)C2=O)ccc1O	nt	-418	nt	26	70*	nt	nt
CCN(Cc1ccncc1)C(=O)c1cc(COc2ccc(OC)cc2Cl)on1	3	-26	-1	0	-7	nt	nt
COCCN(C(=O)COC(=O)c1cc2c(s1)CCC2)c1c(N)n(Cc2ccccc2)c(=O)[nH]c1=O	98*	-8	18*	7	11	5	-5
COc1ccc(NCc2nnc(SCC(=O)Nc3nc(-c4ccccc4)cs3)n2-c2ccccc2)cc1	4	2	32*	1	29	26*	-4
Cc1ccc(-c2nn(-c3ccccc3)cc2C2CC(c3cccs3)=NN2C(=O)CCC(=O)O)cc1 (configuration not stated)	0	11	19*	0	-3	10	-1
CCCCOc1ccc(C2C(C(=O)c3ccc(C)o3)=C(O)C(=O)N2Cc2ccco2)cc1 (configuration not stated)	8	-1	33*	1	22	30*	-3
COc1ccc(NC(=O)NNC(=O)C(O)(c2ccccc2)c2ccccc2)cc1	3	-2	21*	22	-1	1	-3
COc1cc(/C=C/C(=O)N2CC(C)OC(C)C2)cc(OC)c1OC (configuration not stated)	3	0	2	-14	0	nt	nt
CCOC(=O)C1(CCOc2ccccc2)CCN(Cc2ccc(COC)o2)CC1	0	-2	-3	-1	-4	nt	nt
COc1ccc(-c2noc(CNC(=O)c3ccc4c(c3)OCO4)n2)cc1	0	-6	4	-10	-7	nt	nt
CC(c1ccco1)N(C(=O)c1ccc(F)cc1)c1ccccn1 (configuration not stated)	2	0	-2	0	-1	nt	nt
Nc1ccc(C(=O)OCC(=O)N2c3ccccc3Sc3ccccc32)cc1[N+](=O)[O-]	3	-3	-2	-2	14	nt	nt
Cn1cnnc1SCc1ccc(C(=O)N/N=C(/CCC(=O)O)c2ccc(C(C)(C)C)cc2)cc1	nt	4	nt	0	0	nt	nt
SMILES	GRK2 aptamer HTS	Beta2AR agonist	PP1 counter	Granule exo inh	NadD inh	PP1 confirm	PP5 inh counter
C#CCOCCOCCOCCNc1nc(N2CCN(C(=O)CCCCCCCCCCNC(=O)[C@H](CO)n3cc(CCCSC)nn3)CC2)nc(N2CCN(C(=O)CCCCCCCCCCNC(=O)[C@H](CO)n3cc(CCCSC)nn3)CC2)n1	0	5	30*	-6	6	22*	4
CCOC(=O)c1cnc(-n2[nH]c(C)c(Cc3ccccc3)c2=O)[nH]c1=O	0	-9	28*	3	5	15	-4
COc1cc(C2C(C(=O)c3cccs3)=C(O)C(=O)N2c2cc(C)on2)ccc1O (configuration not stated)	2	4	-1	-2	2	nt	nt
COc1ccc(NC(=O)C(CCS(C)(=O)=O)N2C(=O)c3ccccc3C2=O)cc1 (configuration not stated)	0	2	-1	-1	-3	nt	nt
Cc1nc2ccc(NS(=O)(=O)c3ccc(Br)cc3)cc2s1	1	-2	0	-5	11	nt	nt
O=S(=O)(c1ccc(NC(=S)NC23CC4CC(CC(C4)C2)C3)cc1)N1CCCCC1	nt	nt	nt	-1	15	nt	nt
O=C(O)C1C2CCC(O2)C1C(=O)Nc1ccc(F)c(Cl)c1 (configuration not stated)	1	-5	66*	-3	-6	10	19*
Cc1[nH]n(-c2ccc([N+](=O)[O-])cc2)c(=O)c1C=NCCc1c[nH]c2ccccc12	0	9	-2	28	8	nt	nt
CCC1CCc2sc(C(=O)OCC(=O)N(CCOC)c3c(N)n(Cc4ccccc4)c(=O)[nH]c3=O)cc2C1 (configuration not stated)	5	1	1	0	8	nt	nt
CN(C)CCNC(=O)c1c(NC(=O)c2ccccc2)sc2c1CCCC2	0	-2	0	36	-11	nt	nt
C#CCOCCOCCOCCNc1nc(N2CCN(C(=O)CCCCCCCCCCNC(=O)Cn3cc(CCCCCN)nn3)CC2)nc(N2CCN(C(=O)CCCCCCCCCCNC(=O)[C@H](CO)n3cc(CCCCCN)nn3)CC2)n1	0	22	35*	7	14	15	-2
COc1ccc(C2=NN(C(=O)c3cccs3)C(c3ccccc3O)C2)cc1 (configuration not stated)	1	15	27*	-8	11	19*	-5
Cc1nn(-c2ccccc2)c(Cl)c1/C=C1\SC(=S)N(CCCCCC(=O)O)C1=O	5	11	16*	-3	3	nt	nt
CCN(CC)C(=O)C1=C(C)N(Cc2ccccc2)C(=O)C(CC(=O)NCC2CCCCC2)C1 (configuration not stated)	nt	nt	nt	3	-1	nt	nt
C#CCOCCOCCOCCNc1nc(N2CCN(C(=O)CCCCCCCCCCNC(=O)Cn3cc(C[C@@H](C)O)nn3)CC2)nc(N2CCN(C(=O)CCCCCCCCCCNC(=O)[C@H](CCCCN)n3cc(C[C@@H](C)CC)nn3)CC2)n1	0	40	38*	10	44*	31*	1
O=[N+]([O-])c1ccc(Cl)c(S(=O)(=O)Nc2ccc(-c3ccc(N4CCCC4)nn3)cc2)c1	1	-1	5	-1	25	nt	nt

Screening results as filed in PubChem BioAssay.
